# Screening data deposited in PubChem by National Center for Advancing Translational Sciences (NCATS).
# MARV entry inh = inhibitors of Marburg virus binding or cell entry. Potency, µM (series often up to 37.8 µM), for the others: top-dose activity change, negative = inhibition, most hits filed as inhibitors. 1.8% of 300,000 active. AID 540276. Marburg virus pseudotyped entry inhibition, cell reporter; calls by dose curve; tested in HEK293 cells; also: potency is read from the fitted curve at half-maximal effect; % is scaled to controls: 0 for no effect and ±100 for the full control effect
# Pf growth 48h = inhibits P. falciparum growth in the first generation, 48 h; P. falciparum luciferase growth in erythrocytes, 48 h; Potency, µM (series often up to 28.7 µM), for inactives: top-dose activity change, negative = inhibition, usual class: inhibitors; 5.9% of 310,000 active; also: potency is read from the fitted curve at half-maximal effect; % is scaled to controls: 0 for no effect and ±100 for the full control effect
#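 Cell-based growth assay: transgenic P. falciparum expressing firefly luciferase, cultured in red cells within RPMI 1640 containing 0.5% w/v Albumax, 24 mM bicarbonate and gentamycin. A drop in luciferase activity indicates inhibition.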
# Pf growth 96h = inhibits malaria parasite growth, 96 h; 6.9% of 320,000 active; Potency, µM (titrated, usually from 28.7 µM), for inactives: at the top dose activity change, negative = inhibition, most hits filed as inhibitors; P. falciparum luciferase reporter growth, 96 h; also: potency is read from the fitted curve at half-maximal effect; % is scaled to controls: 0 for no effect and ±100 for the full control effect
#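 Plates of compound plus infected erythrocytes (2% hematocrit, 0.05% parasitemia final) incubate 96 hours, 37 C, 5% CO2. Detection reagent added; reduced luminescence from the parasites' luciferase reporter flags inhibition.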
# Cycloheximide cs = counter-screen hit for Shiga toxin inhibitors, cycloheximide; cell reporter, cycloheximide protein synthesis inhibition counterscreen; max response, %; 12% of 300,000 active; AID 2314; in the data active = max response mostly above about 13%, no sharp cut-off; inactive = mostly below about 14%; also: read at 38.3 µM for the half of the compounds with a filed dose; 0% is about no effect
# Shiga toxin inh = inhibitors of Shiga toxin in Vero cells. inhibition, % at 38.7 µM. AID 2315. Vero cells, Shiga toxin protein synthesis inhibition reporter. 9.2% of 290,000 active; in the data active = inhibition mostly above about 28%, no sharp cut-off; inactive = mostly below about 43%; also: 0% is about no effect
# LASV entry inh = inhibitors of Lassa virus binding or cell entry; Lassa virus pseudotype entry inhibition, cell reporter; Potency, µM (highest dose often 37.9 µM), inactives show at the top dose activity change, negative = inhibition, actives largely listed as inhibitors; 1.2% of 300,000 active; calls by dose curve; tested in HEK293 cells; also: potency is read from the fitted curve at half-maximal effect; % is scaled to controls: 0 for no effect and ±100 for the full control effect; nearly all actives have a fitted effect of over 50% in size
# * = called active by the depositor; ? = inconclusive; · = no result given; + = active, no number; [ ] = another dose, or the depositor's remark. Sampled rows, rich in hits. Any-hit rate of the full collection: about 19%. Unless noted, calls follow the shape of the dose curve; as a rule, active = well fitted inhibition curve with a large enough effect; inconclusive = small, poorly fitted or top-dose-only effect, or another doubt; inactive = no such curve, though single readings can be large or run the other way.
SMILES,MARV entry inh,Pf growth 48h,Pf growth 96h,Cycloheximide cs,Shiga toxin inh,LASV entry inh
Cc1ccccc1C(=O)Nc1ccccc1-c1nnn(CC(=O)Nc2ccc3c(c2)OCCO3)n1,?,?,91%,38*,41,-20%
CCOC(=O)c1c(-c2ccccc2)csc1NC(=O)CSc1nnc(C)s1,?,2.9µM*,?,-5,-12,?
CCOC(=O)CSc1nnc(Cc2cc(=O)[nH]c(=O)[nH]2)n1-c1ccc(Cl)cc1,·,·,-16%,-1,-9,·
COc1ccccc1CNC(=O)CCC(=O)N1CCOc2ccc(C)cc21,·,-12%,-1%,-1,5,·
O=Cc1ccc(OCc2nnc(-c3ccccc3Br)o2)cc1,?,9%,17%,21,57*,29%
Cc1ccccc1Oc1cc(NC(=O)Cn2cnc([N+](=O)[O-])c2)cc([N+](=O)[O-])c1,·,10µM*,?,11,1,·
CC(C)(C)c1ccc(Oc2ccc(NC(=O)c3ccccc3C(=O)O)cn2)cc1,·,?,5%,-4,-7,·
CC1C/C(=N/NC(=O)c2cccc(F)c2)c2ccc(O)cc2C1 (stereo unspecified),-1%,-18%,?,42*,+,-2%
CCCc1ncc(C(O)(c2ccccc2)c2ccccc2)n1C,-4%[46.1 µM],1%,47%,-4,-5,-24%[46.1 µM]
Cc1ccn2c(Nc3ccccc3C)c(-c3ccc(N4CCOCC4)cc3)nc2c1,?,·,·,·,·,-10%[46.1 µM]
CCOC(=O)c1c(S(=O)(=O)NCC(=O)Nc2ccccc2F)c(C)n(C)c1C,·,2%,?,-5,16,·
Cc1ccc(CNC(=O)CCC2CCCN(Cc3cccc4c3OCO4)C2)o1 (stereo unspecified),-13%[46.1 µM],-7%,0%,-2,-4,-15%
Cc1cc(Nc2c(C)cccc2C)n2nc(C)nc2n1,-4%,·,?,-4,-12,·
O=C(C1CC1)N1CCc2cc(Br)cc(S(=O)(=O)NCc3ccccn3)c21,6%,-18%,51%,-3,-3,-6%
C=CCn1c(COc2ccccc2)nnc1SCC(=O)Nc1ccc2c(c1)OCCO2,-2%[46.1 µM],0%,-6%,-3,3,-2%
CC(=O)Cc1c(C(=O)O)c(C)nn1-c1ccccc1,4%[46.1 µM],-4%,2%,-2,-7,9%
Cc1c(C(=O)N2CCN(c3ncccn3)CC2)oc2ccc(F)cc12,-12%[46.1 µM],·,·,·,·,-24%[46.1 µM]
CCc1nc(CN(C)C(=O)C2CCC(=O)N(CCc3cccc(F)c3)C2)no1 (stereo unspecified),?,7%,9%,22*,33,0%
O=C(c1cc(-c2ccc(F)cc2)on1)N1CCOCC1,?,166%,-12%,27*,45,·
Cc1ccc(S(=O)(=O)NCC(=O)OCC(=O)Nc2cccc(S(=O)(=O)NC3=NCCCCC3)c2)cc1,2%,23%,?,-1,1,1%
COc1ccc(CCN(Cc2nc3ccccc3c(=O)[nH]2)C(=O)c2ccco2)cc1,?,?,8%,-1,13,1%
C/C(=N/NC(=O)c1cccc(Br)c1)C1CC2CCC1C2 (stereo unspecified),·,13%,-9%,47*,38,·
CCN(CC)C(=N)/C(C#N)=N/Nc1ccc(C)cc1,?,195%,77%,44*,87*,?
CC(NCCC1(Cc2ccccc2Cl)CCOC(C)(C)C1)c1cccs1 (stereo unspecified),?,?,12µM*,-1,-11,?
CCOc1ccccc1NC(=O)Nc1ccsc1C(=O)OC,15%[46.1 µM],105%,?,22*,36*,19%[46.1 µM]
COc1cccc(C(c2sc3ncnn3c2O)N2CCc3ccccc3C2)c1 (stereo unspecified),·,?,?,-2,-4,·
CCCCCCOC(=O)c1ccccc1NC(=O)/C=C/C(=O)O,?,-7%,-20%,51*,117*,6%
